PfM18AAP inh = blocks P. falciparum M18 aspartyl aminopeptidase | recombinant PfM18AAP, H-Glu-NHMec fluorogenic cleavage | inhibition, % at 7.35 µM | hit rate 1.2% among 290,000;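 active = inhibition above the campaign mean inhibition over all tested compounds plus 3 SD, cut at about 28% in these data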;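 note: 0% = plate median of test compound wells and 100% = 2 mM ZnCl2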
beta cell repl = MIN6 beta-cell proliferation induction; MIN6 cells proliferation, ATPlite luminescence, 48 h; cells starved in 0.2% serum; 100% = growth in 10% serum; proliferation, % at 10 µM; hit rate 0.29% among 330,000; AID 2380;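 active = compounds whose signal lies at least 3.5 SD above the mean of all wells on their plate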;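 note: 0% = DMSO-treated cells in low-serum medium and 100% = 10% serum control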
ALR H2O2 inh = human ALR oxidase inhibition via reduced H2O2; purified ALR, DTT oxidation, H2O2 HRP-luminol luminescence; inhibition, % (no concentration beside the values); hit rate 3.8% among 290,000; AID 485317;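 active = mean replicate inhibition above about 79%, with every replicate also reaching it, limit read from the data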
Target sequence (P55789 whole entry, looked up): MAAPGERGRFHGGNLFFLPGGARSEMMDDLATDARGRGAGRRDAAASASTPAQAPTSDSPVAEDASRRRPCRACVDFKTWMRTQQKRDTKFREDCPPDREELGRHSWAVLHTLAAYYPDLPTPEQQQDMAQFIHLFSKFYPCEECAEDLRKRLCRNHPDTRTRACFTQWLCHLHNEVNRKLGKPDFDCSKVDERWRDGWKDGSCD
JMJD2C inh = blocks human GASC-1 demethylase activity. GST-JMJD2C(1-420) H3K9me3 demethylation, DELFIA europium. hit rate 0.069% among 330,000. inhibition, % at 2.35 µM;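 active = more than half of a compound's replicate wells show inhibition beyond 50%, single wells judged on their own value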;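 note: signal counts dimethyl H3K9 product captured on neutravidin plate; 0% = median of DMSO wells and 100% = 0.3 times that DMSO median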
Target sequence (Q9H3R0 1-420 limits assumed): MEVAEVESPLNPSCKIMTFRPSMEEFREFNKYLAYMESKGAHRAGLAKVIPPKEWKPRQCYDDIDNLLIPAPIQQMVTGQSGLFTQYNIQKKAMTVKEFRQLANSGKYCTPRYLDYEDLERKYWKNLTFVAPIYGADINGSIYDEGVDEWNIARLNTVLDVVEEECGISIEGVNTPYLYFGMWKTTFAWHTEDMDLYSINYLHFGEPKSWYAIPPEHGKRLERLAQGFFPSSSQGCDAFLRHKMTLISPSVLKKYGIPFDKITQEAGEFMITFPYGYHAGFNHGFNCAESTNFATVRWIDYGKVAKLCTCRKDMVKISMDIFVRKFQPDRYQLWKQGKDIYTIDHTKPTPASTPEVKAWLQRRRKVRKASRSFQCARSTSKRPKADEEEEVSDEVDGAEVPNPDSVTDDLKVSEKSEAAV
Granule exo inh = lytic granule exocytosis inhibition. TALL-104 LAMP-1 surface exposure, flow cytometry; cells stimulated with thapsigargin and PMA. inhibition, % at 10 µM. hit rate 0.66% among 360,000;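 active = inhibition above about 55%, limit read from the data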
SMARCA2 act = SMARCA2 function activation, primary screen; MG213 cells, MMTV-luciferase reporter, dexamethasone, overnight; activation, % at 9.1 µM; hit rate 1% among 370,000; AID 652017; in the data active = activation above about 7.8%;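 note: 0% = vehicle wells and 100% = reference activator wells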
* = called active by the depositor; x = no result shown. Only some compounds are listed: those with a hit (about 5.4% of all), similar ones and a draw of the others.

SMILES | PfM18AAP inh | beta cell repl | ALR H2O2 inh | JMJD2C inh | Granule exo inh | SMARCA2 act
O=c1c(O[C@H]2O[C@@H](CO)[C@H](O)[C@@H](O)[C@@H]2O)c(-c2ccc(O)cc2)oc2cc(O)cc(O)c12 | x | 0.2 | 87.2* | -4.5 | 68.3* | 3.0
CCN(CC(=O)Nc1ccc(N2CCOCC2)cc1)C(=O)COc1ccccc1OC | 5.3 | 1.8 | 90.9* | 5.2 | 3.3 | 4.5
CC(C)[C@H](N)c1nnc(SCC(=O)c2ccc(Cl)cc2)o1 | 5.3 | -3.3 | 98.5* | 23.8 | 4.8 | -4.0
COC(=O)c1ccc(CSc2nnc(CNC(=O)c3ccccc3F)o2)o1 | 1.9 | 3.0 | 97.0* | 15.2 | 0.5 | 0.6
O=C1NC(c2ccccc2)(c2ccccc2)C(=O)N1CNc1ccccn1 | x | x | x | x | x | 1.2
CCOC(=O)COc1ccccc1/C=C\[N+](=O)[O-] | 31.7* | x | 22.9 | -3.1 | 43.1 | x
O=C(NCc1ccc(F)cc1)C(c1ccccc1)N(C(=O)c1csnn1)c1ccccc1 (configuration not stated) | 10.1 | 2.7 | -0.2 | -5.6 | 53.3 | 4.5
OC(c1ccccc1)c1ncc(-c2ccccc2Cl)[nH]1 (configuration not stated) | x | x | x | x | 5.1 | 7.9*
Cc1c(O)c(CN(C)C)cc2c1oc(=O)c1ccccc12 | 1.0 | 3.9 | 96.6* | 20.2 | 5.2 | -0.7
CCOc1ccc(/C=N/NC(=O)Cc2csc(Nc3cccc(C(F)(F)F)c3)n2)c(OCC)c1 | 0.5 | -5.4 | -17.2 | -2.7 | 68.2* | -1.7
COC(=O)c1[nH]c2ccc(Cl)cc2c1NC(=O)Oc1ccccc1 | 8.2 | -0.1 | 99.5* | 8.5 | -5.1 | 3.3
COc1ccc(OCc2n(CC(=O)OC3CC(C)CCC3C(C)C)c3ccccc3[n+]2C)cc1 (configuration not stated) | 3.8 | -6.3 | -5.2 | -5.7 | 63.9* | -4.3
Cn1c(SCc2cccc([N+](=O)[O-])c2)nc2c(c1=O)SCC2 | 4.0 | -4.8 | 98.7* | 23.9 | 35.6 | -3.7
CC(C)CNC(=O)C1CSCCS(=O)(=O)N1Cc1ccccc1 (configuration not stated) | x | x | x | x | x | -5.3
Cc1nc2c(C)cccc2cc1C(=O)N/N=C/c1cccc([N+](=O)[O-])c1 | 5.1 | 0.0 | 98.1* | -1.5 | 0.6 | -1.3
C=CCOC(=O)N1CCN(C(=O)c2ccc3c(c2)nc(C)n3C2CCCC2)CC1 | x | x | x | x | x | -6.5
O=C(N/N=C/c1ccncc1)c1ccccc1OCc1ccc(Br)cc1 | 8.7 | -1.2 | -3.1 | -33.0 | 83.4* | -3.6
COc1ccc(N2CCN(C(=O)CN(C)S(=O)(=O)c3ccc4c(c3)c(=O)n(C)c(=O)n4C)CC2)cc1 | -5.9 | -0.6 | 72.8 | -22.6 | 1.3 | 0.1
COC(=O)[C@]12C[C@H](CC(=O)NCC3CCCCC3)C(=O)N(Cc3ccco3)C1=C[C@H](C(C)(C)C)O[C@@H]2C | x | x | x | x | x | -1.1
O=C(CN1CCN(c2ccccc2)CC1)N1CCN(c2ccccc2)CC1 | -5.7 | -3.3 | 98.6* | 3.7 | 0.3 | 0.2
COC(=O)c1ccc(Cn2ccc3ccc(-c4ccc5ccn(C(=O)C6CCCCC6)c5c4)cc32)cc1 | x | x | x | x | x | -1.2
C[C@@H]1CN([C@@H](C)CO)C(=O)CCCn2cc(nn2)CO[C@H]1CN(C)C(=O)CCC(F)(F)F | x | x | x | x | x | -1.9
CCOC(=O)C1=C(C)NC(=O)CC1c1cc2c(cc1[N+](=O)[O-])OCO2 (configuration not stated) | 22.3 | 0.5 | 90.8* | 6.9 | -2.8 | -3.0
COc1ccc(NC(=O)CN(C)C(=O)CSCC(=O)Nc2ccc(C)cc2)cc1 | x | -0.2 | x | -41.5 | -1.6 | -0.5
Cc1ccc(C2CCC3(CCC(=O)N3CCOC(=O)Nc3cccc(C#N)c3)CC2)cc1 (configuration not stated) | x | x | x | x | x | -3.2
SMILES | PfM18AAP inh | beta cell repl | ALR H2O2 inh | JMJD2C inh | Granule exo inh | SMARCA2 act
CC(=O)Nc1ccc(NC(C)=O)s1 | -102.5 | 0.8 | 87.0* | -26.7 | -0.5 | -2.7
COc1ccccc1N=Cc1c(C)[nH]n(-c2ccc(C)cc2C)c1=O | 0.2 | -0.3 | 3.3 | 7.6 | 0.7 | -1.5
c1ccc2c(N3CCCCC3)nc(N3CCCCC3)nc2c1 | -1.1 | 2.1 | -4.1 | 36.2 | 1.1 | -0.6
CSc1ccc(Oc2cccc3c2S(=O)(=O)N(C2CC2)C[C@@H](COCc2ccccc2)O3)cc1C | x | x | x | x | x | -3.5
CCCCn1nc(NS(=O)(=O)c2cccc3nonc23)c2cc3cccc(C)c3nc21 | -2.9 | -3.6 | 98.3* | -6.2 | 0.6 | 1.5
COc1ccc(/C=N/NC(=O)c2ccncc2)cc1CN1CCN(c2ccc(F)cc2)CC1 | -7.3 | -3.6 | 98.6* | 0.7 | 2.1 | -0.9
CC1(C)CC2CC(C)(CN2C(=O)COC(=O)c2ccc(NC(=O)CC#N)cc2)C1 (configuration not stated) | x | 2.4 | 98.5* | 6.5 | -2.3 | -3.2
CCOC(=O)c1nn(-c2ccc([N+](=O)[O-])cc2)cc1O | -1.8 | -1.5 | 3.7 | 1.1 | -2.5 | 6.8
CN1C(=O)SC(Nc2cccc3ccccc23)C1=O (configuration not stated) | 14.4 | -0.4 | 90.1* | 5.5 | 0.4 | 1.7
O=S(=O)(Nc1nc(-c2ccccc2)cs1)c1cc(Cl)ccc1Cl | -6.9 | -1.3 | 90.4* | 12.1 | 8.7 | 0.4
CCCCNC(=O)CC1N=C2c3ccccc3N=C(SCC(=O)Nc3ccccc3C)N2C1=O (configuration not stated) | -4.0 | 0.2 | 93.6* | -0.5 | -0.4 | -0.6
C[C@@H]1COc2cccc(NCCO)c2S(=O)(=O)N1 | x | x | x | x | x | -4.7
Cc1cccc(C2Nc3ccccc3C(=O)N2NC(=O)c2ccc([N+](=O)[O-])cc2)n1 (configuration not stated) | 39.5* | -0.2 | -13.6 | 1.9 | 3.6 | 1.0
O=C(COC(=O)c1ccccc1NS(=O)(=O)c1cccs1)NC1CCCCC1 | -0.5 | 0.0 | x | 15.3 | -2.3 | -3.8
CCCCNC(=O)C(NC(=O)c1cnc(C)cn1)C(=O)c1ccccc1 (configuration not stated) | x | x | x | x | -0.7 | -6.4
O=C(Nc1ccc(N2CCN(c3ccc(O)cc3)CC2)cc1)Oc1ccccc1 | 6.7 | -2.7 | 25.7 | 7.7 | 0.0 | 3.5
COC(=O)[C@@]12C[C@@H](CC(=O)NCCc3ccccc3OC)C(=O)N(Cc3ccccc3)C1=CCC(C)(C)C2 | x | x | x | x | 26.4 | -3.1
COc1ccc(-c2c3c(=O)n(C)c(=O)n(C)c3cn2-c2ccc(O)cc2)cc1 | 24.3 | 0.5 | 89.1* | -6.4 | 17.3 | -4.2
COc1ccc(S[C@]2(C(=O)N(C)C)CC(=O)N(c3ccsc3)[C@@H]2c2ccc(OC)cc2)cc1 | x | x | x | x | x | -3.5
N#CCSc1nc2cc(C(=O)N3CCC(C(N)=O)CC3)ccc2c2nc3ccccc3n12 | -1.7 | 1.9 | 98.2* | 30.9 | 2.3 | x
CCOC(=O)c1ccc(NC(=O)CCC(=O)NCc2ccco2)cc1 | -3.0 | -2.7 | 0.6 | -5.2 | -2.4 | 3.2
COc1ccccc1N1CCN(CCN(C(=O)c2ccc(F)cc2)c2ccccn2)CC1 | x | -0.3 | 94.3* | x | -3.8 | -7.3
CCCC1=C(C(=O)OCC)C(c2ccc(N(C)C)cc2)n2ncnc2N1 (configuration not stated) | 2.5 | 3.1 | 98.5* | -1.3 | -3.0 | -6.0
COc1ccc(CCN2CCCC(CN(C)C(=O)c3ccoc3C)C2)cc1 (configuration not stated) | -0.5 | -1.6 | -6.8 | 15.8 | -3.3 | 1.8
Cc1ccc(C2(C)NC(=O)N(CC(=O)Nc3ccc(S(=O)(=O)Nc4nccs4)cc3)C2=O)cc1 (configuration not stated) | x | 0.4 | 96.0* | 16.3 | -2.6 | -2.9
C[C@H](O)[C@@H]1C(=O)N2CCc3c([nH]c4c(-c5ccc6c(c5)OCO6)cccc34)[C@@H]2C[C@@H]1N(C)C(=O)NC1CCCCC1 | x | x | x | x | x | -2.9
